From PubChem BioAssay AID1022 (Emory University Molecular Libraries Screening Center, 2008)
The whole screen tested about 220,000 compounds, of which about 3,300 (1.5%) were called active.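 The calls were made as follows: active = compounds that cut the protein-peptide binding signal by more than 50% relative to plate controls in a single-dose test; inactive = the rest.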 What follows is part of a selection rich in actives, with near analogues and random picks from the rest.

biological target: Induced myeloid leukemia cell differentiation protein Mcl-1 (Homo sapiens) (UniProt Q07820); test: Mcl-1/Noxa binding inhibitors, primary screen, biochemical, TR-FRET, 1536-well (AID 1022); conditions: TR-FRET Mcl-1/Noxa peptide binding, 2 h; at 21.7 µM; stronger effect = higher value;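 also: His-tagged Mcl-1 with rhodamine Noxa BH3 peptide and terbium anti-His antibody; 0% = Mcl-1 plus Noxa peptide wells and 100% = peptide-only wells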
Sequence (Q07820 whole entry, looked up): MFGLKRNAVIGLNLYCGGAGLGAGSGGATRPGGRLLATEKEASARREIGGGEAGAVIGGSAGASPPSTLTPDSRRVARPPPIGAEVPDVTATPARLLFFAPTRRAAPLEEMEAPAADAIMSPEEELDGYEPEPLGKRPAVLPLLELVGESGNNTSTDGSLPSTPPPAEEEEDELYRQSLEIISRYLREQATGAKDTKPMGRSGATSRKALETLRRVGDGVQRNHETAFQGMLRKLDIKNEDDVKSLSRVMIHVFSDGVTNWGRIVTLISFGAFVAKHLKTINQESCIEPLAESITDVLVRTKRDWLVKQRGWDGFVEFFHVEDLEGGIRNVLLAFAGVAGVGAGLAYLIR

SMILES	inhibition
Fc1ccc(NC(=S)N2CCc3[nH]c4ccccc4c3C2)cc1	14.9% (inactive)
O=C1/C(=C/c2ccc3c(c2)OCO3)CCC/C1=C\c1ccc2c(c1)OCO2	-7.31% (inactive)
CNc1nc(Nc2ccc(C)c(Cl)c2)nc(N)c1[N+](=O)[O-]	26.8% (inactive)
Cc1ccc(NC(=O)c2cc(-c3ccc(C)o3)nc3ccccc23)nc1	52.1% (active)
Oc1c(Cl)cc(Cl)c(Cl)c1Cc1c(O)c(Cl)cc(Cl)c1Cl	104% (active)
CCOC(=O)c1ccc(S(=O)(=O)N(CCO)Cc2cc3cc(OC)c(OC)cc3[nH]c2=O)cc1	-2.09% (inactive)
Cc1cc(/C=C2/C(=N)N3C(=NC2=O)SN=C3S(C)(=O)=O)c(C)n1-c1ccccc1	16.9% (inactive)
CCOC(=O)N1CCN(C(=O)c2ccc(S(=O)(=O)c3ccc(C)cc3)c(NC(C)=O)c2)CC1	2.03% (inactive)
O=C1CCCC(O)=C1N=Nc1ccc2ncsc2c1	62.8% (active)
O=C(CSc1nnc(-c2ccco2)n1CC1CCCO1)c1ccccc1 (centres undefined)	5.57% (inactive)
CC(C)C(NC(=O)c1ccc(Cl)cc1)C(=O)O (centres undefined)	1.56% (inactive)
O=C(/C=C/c1ccccc1[N+](=O)[O-])OC1CCCCC1=O (centres undefined)	5.64% (inactive)
CCCN(CCC)CC(O)COc1ccccc1C(=O)Nc1ccccc1 (centres undefined)	2.75% (inactive)
CN(C(=O)CCn1c(=S)oc2ccccc21)C1CCCCC1	-15.3% (inactive)
COc1ccc2nc(NC(=O)NC3CCCCC3)sc2c1	-0.53% (inactive)
Nc1ccc(-c2sc(N)nc2-c2ccccc2)cc1	26.2% (inactive)
C=CCNC(=S)N1CCc2[nH]c3ccccc3c2C1	2.21% (inactive)
Cc1cnc(NC(=O)Cn2cnc3c2c(=O)n(C)c(=O)n3C)s1	3.66% (inactive)
CC(=O)NC(CC(=O)Nc1nccs1)c1ccccc1 (centres undefined)	-8.98% (inactive)
CC(C)Cc1nnc(NC(=O)CCC(=O)Nc2ccc3cn[nH]c3c2)s1	32.1% (inactive)
COC(=O)c1nc(NC(=O)c2ccc(Cl)cc2)n[nH]1	-8.02% (inactive)
C/C(=N/NC(=O)c1ccn(C)n1)c1ccncc1	-1.7% (inactive)
O=C1Oc2ccccc2C(=O)/C1=C/c1ccccc1O	81.4% (active)
O=C(Nc1nnc(SCc2c(Cl)cccc2Cl)s1)c1cccc([N+](=O)[O-])c1	27.4% (inactive)
COc1ccc(OC)c(N=Cc2c(O)[nH]c3ccccc23)c1	20.4% (inactive)

SMILES	inhibition
COC(=O)c1cccc(NS(C)(=O)=O)c1	-15.1% (inactive)
COc1ccc(C/C(N)=N/OC(=O)c2ccco2)cc1OC	64.8% (active)
Cc1ccc(NC(=S)NC(=O)/C=C/c2ccc(Cl)cc2)cc1	3.6% (inactive)
O=C(NNC(=S)Nc1ccc(F)cc1)[C@H]1C[C@@H]1c1ccccc1	-82.4% (inactive)
CCOC(=O)c1sc2nc(CSCC(=O)OCc3ccc(C(=O)OC)o3)[nH]c(=O)c2c1C	11.7% (inactive)
CCOc1ccc(N=C2SC(C(=O)O)CC(=O)N2C)cc1 (centres undefined)	16.1% (inactive)
COc1ccc(-c2csc(Nc3ccc(O)cc3)n2)cc1	69.4% (active)
CN(CC(=O)NCCc1ccccn1)S(=O)(=O)c1ccc(Cl)cc1	0.36% (inactive)
O=C(NC1CC1)c1ccc2c(c1)NC(=O)c1ccccc1S2	-14.5% (inactive)
CCn1c2ccccc2c2cc(NC(=O)CNC)ccc21	43.9% (inactive)
Cc1ccc(N=C2NC(=O)/C(=C/C=C/c3ccco3)S2)cc1C	107% (active)
O=C(NCCc1ccccc1)Oc1ccc(Cl)cc1	7.49% (inactive)
CCN1CCN(c2nc(Nc3cccc(F)c3)nc(N)c2[N+](=O)[O-])CC1	56.7% (active)
COc1ccc(NC(=O)Nc2ccc3nc(C)c(C)nc3c2)cc1	32.9% (inactive)
Cc1ccnc(-n2sc3ccccc3c2=O)n1	69% (active)
COC(=O)c1nc(NC(=O)c2ccc(C(C)(C)C)cc2)n[nH]1	69.2% (active)
CC1=CC2=NC(=O)/C(=C/c3coc4ccccc4c3=O)C(=N)N2O1	1.38% (inactive)
O=C(CN1CCOCC1)N/N=C/c1ccc(-c2ccc(Br)cc2)o1	10.4% (inactive)
C/C=C/C(=O)Nc1ccc(N2CCN(c3ccc(C(F)(F)F)cn3)CC2)nc1	4.65% (inactive)
COc1ccc2c(CC(=O)OCC(=O)NC(N)=O)coc2c1	8.39% (inactive)
COc1cccc(C(=O)n2ccc(-c3cccs3)n2)c1	1.68% (inactive)
CC(=O)NC1C(OCc2ccccc2)OC(COC(C)=O)C(OC(C)=O)C1OC(C)=O (centres undefined)	10.8% (inactive)
Cc1ccc(NS(=O)(=O)c2ccc(C)c(NC(=O)COc3ccc4ccccc4c3)c2)c(C)c1	-15.7% (inactive)
COc1ccc(CC(=O)Nc2ccccc2NC(=O)c2ccco2)cc1OC	36.8% (inactive)
Cc1nnc(SC(C(=O)c2ccccc2)c2ccccc2)[nH]c1=O (centres undefined)	-5.97% (inactive)

SMILES	inhibition
CC1=C(C(=O)Nc2ccccc2)C(c2ccco2)C(C#N)=C(SCC(N)=O)N1 (centres undefined)	5.4% (inactive)
CC(C)c1ccc2c(c1)c(SC(C)(C)C)c(CC(C)(C)C(=O)O)n2Cc1ccc(Cl)cc1	68.7% (active)
COc1ccc(C(=O)CSc2nnc(COc3ccccc3)n2Cc2ccco2)cc1	17.5% (inactive)
COc1cc(/C=N/Nc2nn3cnnc3c3ccccc23)cc(OC)c1OC	52.5% (active)
Cc1ccc(N2C(=O)CC(Nc3cccc4ccccc34)C2=O)cc1 (centres undefined)	-23% (inactive)
CN(C)CCCNC(=O)c1ccc2[nH]c3ccccc3c2c1	3.04% (inactive)
CC(=O)Nc1ccc(CC#N)cc1	-4.22% (inactive)
O=C(NCc1cc(C(F)(F)F)cc(C(F)(F)F)c1)C1CC(c2cccc(F)c2)=NO1 (centres undefined)	-14.9% (inactive)
COc1cc(C=O)ccc1Oc1nnnn1-c1ccccc1	-17.8% (inactive)
Cc1nn(Cc2ccc(Cl)cc2)c(Cl)c1/C=N/NC(=O)c1cccnc1	27.5% (inactive)
NCC(=O)c1cccc2ccc[n+]([O-])c12	17.5% (inactive)
Cc1c(C(=O)N/N=C/c2ccccc2)[nH]c2c([N+](=O)[O-])cccc12	21% (inactive)
Cc1cc(OCCCCOc2ccc(C#N)cc2)ccc1[N+](=O)[O-]	5.03% (inactive)
Cc1ccc(Cn2c(C)nc3c(c2=O)c2nc4ccccc4nc2n3Cc2ccco2)cc1	63.1% (active)
Cc1ccc(-c2csc(-c3cc(C)on3)n2)cc1	-2.5% (inactive)
COc1ccccc1OCC(=O)O/N=C(\N)c1ccccn1	17.8% (inactive)
CCS(=O)(=O)C1=NSC2=NC(=O)/C(=C\c3cc(C)n(-c4cccc(OC)c4)c3C)C(=N)N21	37.6% (inactive)
CCn1cc(C(=O)N2CCN(Cc3ccc4c(c3)OCO4)CC2)c2cc(OC)c(OC)cc2c1=O	4.25% (inactive)
COc1ccc(N2CCC(CNC(=S)Nc3c(C)cccc3C)C2)cc1 (centres undefined)	17.1% (inactive)
COc1ccc(OCC(O)CNCCNc2nccc(C(F)(F)F)n2)cc1 (centres undefined)	-8.04% (inactive)
O=C1N(c2ccccc2)C(=Nc2ccccc2)SC12CC2	1.01% (inactive)
CC(C)Cc1ccc(C(C)C(=N)N)cc1 (centres undefined)	4.15% (inactive)
Brc1ccc(-c2nnc(-c3ccccc3)o2)o1	8.68% (inactive)
O=C1CSC(=S)N1/N=C/c1ccc(O)c([N+](=O)[O-])c1	85.6% (active)
CCn1cc(C(=O)NCc2ccc3c(c2)OCO3)c2cc(OC)c(OC)cc2c1=O	74.5% (active)

SMILES	inhibition
CCOC(=O)c1c(NC(=S)NC)sc2c1CCCC2	11.9% (inactive)
Cc1ccnc(N2CCC(C(=O)NC3CCCCCC3)CC2)n1	-9.93% (inactive)
Oc1ccccc1N1CCN(C(=S)NCc2ccccc2)CC1	16.6% (inactive)
CN(C)c1ccc(/C=N\S(=O)(=O)c2ccccc2)cc1	2.37% (inactive)
C=CCN1CC(C)/C(=N\O)CC1C (centres undefined)	9.5% (inactive)
N#Cc1c(C(F)(F)F)cc(-c2ccc(Cl)cc2)nc1SCC(=O)O	6.22% (inactive)
Cc1cccc2c1-c1sc(C(=O)NCCCN3CCc4ccccc4C3)cc1CO2	11% (inactive)
Cc1ccc(-c2c[n+](CC(=O)Nc3ccccc3)c3n2CCC3)cc1	-9.73% (inactive)
CN(C)c1ccc(Nc2c3c4c(cccc4n(C)c2=O)C(=O)c2ccccc2-3)cc1	104% (active)
C=CCC(Nc1ccccc1)c1cccc(OC)c1OC (centres undefined)	5.76% (inactive)
Cc1ccc(-c2cc(C(=O)Nc3nn[nH]n3)c3ccccc3n2)c(C)c1	10.4% (inactive)
O=[N+]([O-])c1c(NCCO)cc(Sc2nc3ccccc3s2)c2nonc12	79.7% (active)
CC(=O)Nc1cc(C(=O)O)ccc1S(=O)(=O)c1ccc(Cl)cc1	57.8% (active)
O=C(c1ccc(F)cc1)C1CCN(Cc2cn[nH]c2-c2ccccc2)CC1	-14.2% (inactive)
O=C(N/N=C/c1ccco1)c1csc2c1CCCC2	5.75% (inactive)
Oc1ccc2ccccc2c1N=Nc1nccs1	-81.5% (inactive)
Clc1cccc(-c2nc3nc4ccccc4nc3n2Cc2ccco2)c1	4.89% (inactive)
O=C(Nc1ccccc1)c1nnsc1S(=O)(=O)c1ccc(Cl)cc1	68.7% (active)
Nn1c(SCc2ccccc2)nnc1C1CCCCC1	19.7% (inactive)
CN(C)NC(=O)c1csnc1-c1c(Cl)cccc1Cl	8.82% (inactive)
Cc1[nH]c2ccccc2c1/C=N\NC(=O)Cn1nnc(-c2ccccc2)n1	62.8% (active)
CC(=O)N1N=C(c2ccncc2)OC1(Cc1ccccc1)Cc1ccccc1	5.2% (inactive)
COCCn1c(SCC(=O)Nc2cc(OC)ccc2OC)nc2c(c1=O)SC(C)C2 (centres undefined)	1.76% (inactive)
COc1cc(C(F)(F)F)nc2c(Br)c(C(C)(C)C)nn12	7.39% (inactive)
